# Test results reported in the supplement of paper PMC6555819.
# Legend:
# Test in all cases: PBM binding z-score (relative to random genomic background probes); higher = stronger binding; sequences stand for … in GC…GCGATTGACAGCGTAGAATGAAGG
# [1] = test system: FXR:RXRa (NR concentration 270 nM, RXRa partner concentration 90 nM)
# Method in brief: (§1)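 Antibodies against each partner of ligand-free nuclear receptor dimers (one per run) detected binding on custom Agilent 4×180K protein-binding microarrays after 1 h incubation. The double-stranded probes had 34-nt variable regions carrying direct-repeat seeds, single-nucleotide variants, half-site ablations and random human genomic background sequences. Binding z-scores, from regression-normalized fluorescence, use the random background probes as reference.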
# [2] = test system: LXRa:RXRa (NR concentration 270 nM, RXRa partner concentration 90 nM)
# Method in brief: as §1
# [3] = test system: LXRa homodimer (NR concentration 270 nM)
# Method in brief: as §1
# [4] = test system: LXRb:RXRa (NR concentration 270 nM, RXRa partner concentration 90 nM)
# Method in brief: as §1
# [5] = test system: LXRb homodimer (NR concentration 270 nM)
# Method in brief: as §1
# [6] = test system: PPARa:RXRa (NR concentration 270 nM, RXRa partner concentration 90 nM)
# Method in brief: as §1
# [7] = test system: PPARg:RXRa (NR concentration 180 nM, RXRa partner concentration 90 nM)
# Method in brief: as §1
# [8] = test system: PPARg:RXRa 270nM:90nM, anti-RXR (NR concentration 270 nM, RXRa partner concentration 90 nM)
# Method in brief: as §1
# [9] = test system: PPARg:RXRa 30nM:10nM, anti-RXR (NR concentration 30 nM, RXRa partner concentration 10 nM)
# Method in brief: as §1
# [10] = test system: PPARg:RXRa 90nM:30nM, anti-RXR (NR concentration 90 nM, RXRa partner concentration 30 nM)
# Method in brief: as §1
# [11] = test system: PPARg:RXRa DBDmut IVT, anti-RXR (DBD mutation: RXRa K156A/R161A, NR concentration 270 nM, RXRa partner concentration 90 nM)
# Method in brief: as §1
# [12] = test system: PPARg:RXRa IVT, anti-PPARg (NR concentration 270 nM, RXRa partner concentration 90 nM)
# Method in brief: as §1
# [13] = test system: PPARg DBDmut:RXRa IVT, anti-PPARg (DBD mutation: PPARg1 K132A/R137A, NR concentration 270 nM, RXRa partner concentration 90 nM)
# Method in brief: as §1
# [14] = test system: PPARg DBDmut IVT, anti-PPARg (DBD mutation: PPARg1 K132A/R137A, NR concentration 270 nM)
# Method in brief: as §1
# [15] = test system: PPARg homodimer (NR concentration 180 nM)
# Method in brief: as §1
# [16] = test system: PXR:RXRa (NR concentration 270 nM, RXRa partner concentration 90 nM)
# Method in brief: as §1
# [17] = test system: PXR homodimer (NR concentration 270 nM)
# Method in brief: as §1
# [18] = test system: RARa:RXR (NR concentration 270 nM, RXRa partner concentration 90 nM)
# Method in brief: as §1
# [19] = test system: RARa homodimer (NR concentration 270 nM)
# Method in brief: as §1
# [20] = test system: RARb:RXRa (NR concentration 270 nM, RXRa partner concentration 90 nM)
# Method in brief: as §1
Sequence,PBM binding z-score [1],PBM binding z-score [2],PBM binding z-score [3],PBM binding z-score [4],PBM binding z-score [5],PBM binding z-score [6],PBM binding z-score [7],PBM binding z-score [8],PBM binding z-score [9],PBM binding z-score [10],PBM binding z-score [11],PBM binding z-score [12],PBM binding z-score [13],PBM binding z-score [14],PBM binding z-score [15],PBM binding z-score [16],PBM binding z-score [17],PBM binding z-score [18],PBM binding z-score [19],PBM binding z-score [20]
CGTCAAAGTTCAAGTTAACGTAACAGAAAGCAGC,7.26,6.56,4.75,4.33,2.63,5.3,5.08,5.71,2.68,4.8,0.502,2.16,0.474,0.736,3.88,4.92,4.14,3.96,2.01,
AATACAGGATCACTAGGCCAGAGTAGGTACGAAT,-0.102,-0.204,-0.28,-0.407,-0.237,0.128,1.19,0.718,0.264,0.869,0.409,1.29,1.21,0.197,0.314,-0.236,0.366,-0.456,0.395,
CGTCAAAGTTCAAGGTTACGTAACAGAAAGCAGC,6.96,5.9,2.46,4.07,1.18,5.3,4.97,5.43,2.35,4.26,0.998,2.75,1.55,1.22,2.53,4.66,2.48,4.11,1.38,
AGTCAAAGTTCACGACGAGGTAACGTAAAGCACG,7.08,6.16,3.15,3.94,0.875,5.45,7.81,7.17,4.47,6.41,0.0759,3.83,0.65,1.24,4,5.24,2.18,5,1.23,
AGTCATAGTTCACTAGGTAACGTAAGATTCAGCT,0.829,1.51,0.415,1.11,0.233,3.01,3.89,3.82,1.59,2.88,1.88,3.43,1.06,0.768,1.27,1.17,0.241,1.21,0.337,
CGTCTAAGGTCAAGGTCAGTGAAAGAGACTCGAA,8.18,6.22,1.33,5.02,1.18,6.43,6.86,6.78,3.43,5.94,4.02,4.78,0.613,0.471,4.29,5.41,1.4,5.75,2.57,
TAGCCTAGGTCCTTCAGGGGCCAGTATAGAAAGC,-0.77,-0.784,-0.674,-0.628,-0.884,-0.292,-0.229,-0.451,-0.73,-0.359,-1.03,-0.0823,-0.672,0.051,-0.932,-0.686,-0.979,-0.334,-0.852,
CTCGAAAGGTCAGTTGAGGTGAGTATACGGATAA,6.96,5.84,1.79,4.51,2.26,5.5,4.89,5.13,1.86,4.15,2.81,3.53,0.544,1.62,5.81,5.79,0.639,5.08,3.41,
GCTGCTAGGTCAGGTTGGTCGGCTAACGGGTACG,1.01,0.53,-0.245,0.0524,-0.665,1.04,0.113,0.773,-0.581,0.235,2.56,1.97,-0.279,-0.788,0.576,-0.127,-0.593,0.317,-0.865,
CCGACTGGGCCATTCAGAGGTCATTGATCATATG,2.92,4.38,6.59,3.54,-0.323,3.44,1.4,2.29,0.268,1.42,3.29,2.53,-0.872,-0.8,3.14,4.88,2.75,4.62,-0.131,
CGAACTAGGTCAGAACAGGACATTGAAGGATGAT,1.42,1.55,0.178,0.649,-0.13,3.32,5.42,4.48,1.68,3.62,7.08,7.32,2.82,2.2,1.27,1.96,0.214,1.66,0.708,
CCTACTGGGCCAAAGGTCCTTGATTCCAATGCTC,-0.0555,-0.225,-0.404,0.0817,-0.832,3.84,8.78,8.68,8.07,8.91,5.03,5.07,-0.487,-1.06,0.826,-0.225,-0.792,0.089,-0.831,
CGTCTAAGGTCAGCAGGTCAGTGAAAGCGACGTG,6.71,4.48,0.785,3.61,0.0498,5.3,4.86,5.46,1.6,4.03,3.72,3.7,0.756,0.144,5.12,4.16,0.612,5.94,2.05,
CGTGCAAGGTCAGAGAGGTCAGTGAATGCCGAGT,6.42,5.22,3.35,4.61,0.199,5.16,3.9,4.62,1.19,3.09,2.79,3.68,0.231,-0.338,2.85,6.05,11.2,5.42,0.698,
CGAACTAGGTCAGAACAGGACAGTTAAGGATGAT,1.32,0.929,-0.00999,0.73,-0.36,3.07,5.13,4.49,2.04,3.46,7,7.32,3.55,1.83,1.49,1.15,0.458,1.41,0.874,
CGTCGGAGGACAACAGGAGGTCAGAGCTGCCAGA,1.46,2.29,2.3,1.48,-0.649,1.98,0.434,0.482,-0.532,0.226,0.202,0.616,-1.5,-1.4,2.42,2.5,0.93,2.58,0.114,
CGAACTAGGTCAGAACAGTACAGTGAAGGATGAT,1.08,0.839,0.06,0.623,-0.447,2.86,5.05,4.39,1.99,3.68,7.19,7.31,2.36,3.58,1.14,0.921,0.234,0.873,0.291,
GCTGCTAGGTAAGGTTGGTCAGCTAACGGGTACG,-0.225,-0.495,-0.455,-0.746,-0.795,-0.411,-0.199,-0.51,-0.761,-0.734,0.515,0.0144,-1.12,-0.451,-0.00134,-0.363,-0.442,-0.608,-0.745,
TTACGAAGGTGAAAGGTCGTTGATGCACGCCTTG,3.43,3.33,0.283,2.75,-0.598,5.25,8.12,7.35,6.74,8.17,2.05,4.53,0.416,0.212,1.39,3.77,0.289,5.13,0.203,
CAAAGTAGGTCAAGAGGTCAAAGTCCGCTTCCCG,7.25,6.52,6.36,5.69,2.34,6.74,10.3,8.87,7.55,9.17,8.4,8.84,1.65,1.18,5.39,6.22,3.31,7.83,2.53,5.55
AACGAAAGGTCGACGAGGTGAGTATACACCGTTT,4.99,3.68,0.231,2.9,0.0317,4.82,3.19,3.42,1.02,2.48,0.793,1.94,0.978,0.568,1.32,2.95,0.578,3.56,0.305,3.91
TAGCCTAGGTCATGCGGGCCAGCATAGTGTCGGC,3.77,3,0.115,1.37,-0.19,3.4,2.11,2.55,0.274,1.49,1.81,2.94,0.0937,-0.357,1.08,1.52,-0.642,2.1,-0.53,3.59
CAAACTAGGTCAAAGGTCAAACTCGAGCCAACCA,8.63,7.62,6.78,7.4,3.51,7.76,14.1,11.6,13.3,13.7,8.72,9.06,5.54,4.24,5.23,7.03,2.84,8.96,3.29,5.81
ACTAATTGGTCAGCTGAGGTCACACACAATTCGG,3.46,3.25,2.59,3.68,1.15,4.06,2.17,2.77,1.23,1.88,1.58,2.86,1.1,1.2,2.75,5.67,1.67,4.72,1.56,3.91
TCTGCTGGGTCAACGATGGTCAGCTAATCTGCTA,2.59,1.95,-0.835,1.16,-0.168,3.19,1.92,2.57,1.69,2.14,3.36,3.7,1.06,0.239,0.518,1.46,-1.34,2.07,-1.24,3.6
CAAGCTAGGTCAAGAGGTCAAAGTCCGCTTCCCG,7.28,6.35,6.45,5.81,1.58,6.2,6.82,6.77,4.04,6.31,4.26,5.5,0.198,-0.534,7.12,6.25,3.16,7.58,3.04,
ACTAGTTGGTCACCTGAGGTCACACACAATTCGG,4.76,6.29,6.67,4.97,1.5,4.17,2.75,3.37,1.09,2.1,2.55,3.78,1.79,1.35,4.91,6.25,3.12,5.48,2.94,3.91
GCTCGGAGGACAAGGTCAGGGCTTTGTCCGTAGA,2.38,2.11,-0.64,1.71,-0.689,2.95,1.07,1.94,-0.338,0.806,-0.354,1.3,-0.608,-0.233,0.661,2.03,-0.681,2.71,-0.898,3.83
ATCGAAACGTCGACGAGGTGAGTATACACCGTTT,-0.264,-0.5,-0.605,-0.525,-0.00441,-0.269,0.855,-0.111,-0.111,-0.157,-0.306,0.572,0.364,1.43,-0.489,-0.346,-0.33,-0.0607,0.109,-0.0586
TCTAGTTGGTCATGGAGGTCACACACGACGGGTA,3.61,3.7,3.33,3.3,1.23,3.9,3.39,3.95,3.27,3.52,2.58,3.96,1.39,1.01,3.56,4.8,2.15,4.97,2.88,3.77
